# The full ranking holds about 140,000 sequences; the median of “enrichment ratio after two sorts for PhoP signalling” is about 0, and the highest 2% start at about 11. The entries come from a sample that favours the highest values as a whole.
# B1: PhoQ; a variant is named by its letters at X, in order, P23837 (parent)
# chain: MKKLLRLFFPLSLRVRFLLATAAVVLVLSLAYGMVALIGYSVSFDKTTFRLLRGESNLFYTLAKWENNKLHVELPENIDKQSPTMTLIYDENGQLLWAQRDVPWLMKMIQPDWLKSNGFHEIEADVNDTSLLLSGDHSIQQQLQEVREDDDDAEMTHSVAVNVYPATSRMPKLTIVVVDTIPVELKSSYMVWSWFIYVLSANLLLVIPLLWVAAWWSLRPIEALAKEVRELEEHNRELLNPATTRELTSLVRNLNRLLKSERERYDKYRTTLTDLTHSLKTPLXXLQXXLRSLRSEKMSVSDAEPVMLEQISRISQQIGYYLHRASMRGGTLLSRELHPVAPLLDNLTSALNKVYQRKGVNISLDISPEISFVGEQNDFVEVMGNVLDNACKYCLEFVEISARQTDEHLYIVVEDDGPGIPLSKREVIFDRGQRVDTLRPGQGVGLAVAREITEQYEGKIVAGESMLGGARMEVIFGRQHSAPKDE
# Variants of: B1
# Test: enrichment ratio after two sorts for PhoP signalling (ratio (wild type AVST 3.29)); higher = more functional
# Details: with PhoP (E. coli)
row,Variant,enrichment ratio
1,SAME,0.508
2,WCYN,≤ 0.25
3,KFKF,≤ 0.25
4,GTRF,≤ 0.25
5,LCNN,≤ 0.25
6,FSNL,≤ 0.25
7,TSNL,12.5
8,TSNN,12.2
9,KSNL,≤ 0.25
10,KSNN,≤ 0.25
11,LVAI,≤ 0.25
12,NFCN,≤ 0.25
13,KCAV,≤ 0.25
14,KCSV,≤ 0.25
15,HVSV,≤ 0.25
16,VEEF,≤ 0.25
17,TCAE,≤ 0.25
18,KCEF,≤ 0.25
19,TCAH,11.7
20,KCAH,≤ 0.25
21,VCAH,≤ 0.25
22,TCEF,13.2
23,TCSV,17.7
24,TCAV,13.4
25,SLYY,≤ 0.25

row,Variant,enrichment ratio
1,DQFN,≤ 0.25
2,RPHE,≤ 0.25
3,SDPC,≤ 0.25
4,FRSR,≤ 0.25
5,KCSM,≤ 0.25
6,VCSM,3.67
7,TCLT,4.19
8,TCSM,18.9
9,TCNY,9.63
10,TCLS,7.88
11,TCGY,20.3
12,TCLA,11.9
13,KCAS,≤ 0.25
14,TCAS,12.2
15,FCAS,≤ 0.25
16,TCVP,≤ 0.25
17,RVLR,≤ 0.25
18,ENDI,≤ 0.25
19,MVRF,≤ 0.25
20,HGLK,≤ 0.25
21,GGGP,≤ 0.25
22,KHVK,≤ 0.25
23,TCAN,25.6
24,KCLK,≤ 0.25
25,KCSC,≤ 0.25

row,Variant,enrichment ratio
1,FCAN,≤ 0.25
2,KCAN,≤ 0.25
3,VCMT,≤ 0.25
4,FCLK,1.84
5,TCIT,≤ 0.25
6,HVSC,≤ 0.25
7,TCLK,13.1
8,TCSC,12.3
9,TCMT,14.5
10,NFFS,≤ 0.25
11,FFPR,≤ 0.25
12,DMHV,≤ 0.25
13,ETAR,≤ 0.25
14,KLGR,≤ 0.25
15,TCTW,10.8
16,FCSN,≤ 0.25
17,TCSN,20
18,VCAQ,≤ 0.25
19,LSTQ,≤ 0.25
20,KCAQ,≤ 0.25
21,TCDD,≤ 0.25
22,KCSN,≤ 0.25
23,TCTQ,21.4
24,TCGD,20.3
25,TCYD,≤ 0.25

row,Variant,enrichment ratio
1,TCAQ,15.5
2,HFQA,≤ 0.25
3,FHFW,≤ 0.25
4,KCDC,≤ 0.25
5,TKEF,≤ 0.25
6,SVFR,0.428
7,SAGS,3.14
8,SRYF,≤ 0.25
9,IHVG,≤ 0.25
10,LNTP,≤ 0.25
11,NEMN,≤ 0.25
12,TALV,10.2
13,EMAS,≤ 0.25
14,ESQI,≤ 0.25
15,VEGF,≤ 0.25
16,VCAK,≤ 0.25
17,TCAK,11.2
18,TCSY,13.3
19,KCSA,≤ 0.25
20,HVSY,≤ 0.25
21,TCSA,18.5
22,TCHF,8.33
23,FCSA,≤ 0.25
24,KCAK,≤ 0.25
25,KCSY,≤ 0.25

row,Variant,enrichment ratio
1,TCGF,12.5
2,YCQN,≤ 0.25
3,DLMC,≤ 0.25
4,PANG,≤ 0.25
5,THES,≤ 0.25
6,THGV,1.56
7,PMKY,≤ 0.25
8,TLGR,≤ 0.25
9,GLIF,≤ 0.25
10,GQSL,≤ 0.25
11,ACSL,16.6
12,KCCL,≤ 0.25
13,ACGL,2.96
14,TCWI,1.27
15,TCDS,1.7
16,TCCL,13.8
17,TCSL,16.4
18,KCSL,≤ 0.25
19,TCNS,16.1
20,VECL,2.59
21,FCSL,0.351
22,IIGM,≤ 0.25
23,QKHF,≤ 0.25
24,LRCK,≤ 0.25
25,NVPP,≤ 0.25

row,Variant,enrichment ratio
1,APIR,≤ 0.25
2,AWVY,≤ 0.25
3,ELQD,≤ 0.25
4,SGPP,≤ 0.25
5,HHVH,≤ 0.25
6,TICC,2.66
7,KPAP,≤ 0.25
8,AQWF,≤ 0.25
9,TCNT,7.62
10,TCSK,13.7
11,TCAT,14.5
12,KCSS,≤ 0.25
13,TCVA,≤ 0.25
14,TCSR,5.34
15,KCAY,≤ 0.25
16,TCYI,1.36
17,FCSS,≤ 0.25
18,TCSS,15
19,TCDT,≤ 0.25
20,TCAY,14.1
21,LFWM,≤ 0.25
22,NNTR,≤ 0.25
23,IGVH,≤ 0.25
24,WSVN,≤ 0.25
25,HDQK,≤ 0.25

row,Variant,enrichment ratio
1,LDIL,≤ 0.25
2,MIIK,≤ 0.25
3,TCLC,23.4
4,VCLN,2.29
5,KCAG,≤ 0.25
6,FCLC,7.16
7,VCLC,2.94
8,TCLN,13.6
9,TCNE,19.6
10,TCHE,≤ 0.25
11,TCAG,12.5
12,FCAG,≤ 0.25
13,FCLN,3.94
14,TCIE,≤ 0.25
15,FAWY,≤ 0.25
16,SDGA,≤ 0.25
17,GPWK,≤ 0.25
18,LRLK,≤ 0.25
19,SNTI,10.1
20,MHKW,≤ 0.25
21,IAWT,≤ 0.25
22,DASW,≤ 0.25
23,TCEG,≤ 0.25
24,GWNG,≤ 0.25
25,QLVN,≤ 0.25

row,Variant,enrichment ratio
1,FINA,≤ 0.25
2,ENVY,≤ 0.25
3,TCSG,26.2
4,VEGI,≤ 0.25
5,TCSI,23.8
6,TCGI,25
7,GMGI,≤ 0.25
8,TCIL,≤ 0.25
9,TCGL,13.5
10,KCSG,≤ 0.25
11,KCSI,≤ 0.25
12,FCSI,≤ 0.25
13,VCSG,0.44
14,TCNL,4.28
15,MHTY,≤ 0.25
16,LARC,≤ 0.25
17,RLPH,≤ 0.25
18,TNFS,≤ 0.25
19,RRNI,≤ 0.25
20,GIHS,≤ 0.25

# Source: a collection of fitness landscapes (doi:10.1126/science.1257360)
